Data: PubChem BioAssay (Tox21)
Inconclusive results are not listed. The source made the active and inactive calls. Unless noted, calls follow the shape of the full dose curve.

Assays:
[1] = target: Androgen receptor (Homo sapiens) (UniProt P10275); assay: qHTS assay to identify small molecule agonists of the androgen receptor (AR) signaling pathway in the presence of an antagonist (AID 1259381); also: nearly all actives have a fitted effect of over 15% in size
Outline: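 Plated MDA-kb2 cells (3,000/well) were pre-incubated 5hr, given nilutamide (3.0uM final) or buffer, then dosed with compounds in DMSO at 15 concentrations. Luciferase activity was quantified by luminescence after 16hr at 37C.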

[2] = qHTS assay to identify small molecule antagonists of the estrogen receptor beta (ER-beta) signaling pathway - cell viability counter screen (AID 1259382; active = well fitted curve in the direction sought with a large enough effect in the repeat runs; an effect the other way counts as inactive or inconclusive;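 also: HEK293T cells carrying ER-beta-UAS-bla reporter stimulated with estradiol; series mostly up to about 92 µM; nearly all actives have a fitted effect of over 55% in size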)
Outline: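 CellTiter-Glo ATP luminescence measured after the LiveBLAzer read in the same wells; ER-beta-UAS-bla HEK293T cells, 16 hr compound treatment with 1nM 17-beta-estradiol agonist at 37C, 5% CO2.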

[3] = target: Estrogen receptor (Homo sapiens) (UniProt P03372); assay: qHTS assay to identify small molecule agonists of the estrogen receptor alpha (ER-alpha) signaling pathway in the presence of an antagonist (AID 1259383); also: top concentration of the series differs between compounds; nearly all actives have a fitted effect of over 15% in size
Estrogen receptor (Homo sapiens), sequence (P03372 whole entry, looked up): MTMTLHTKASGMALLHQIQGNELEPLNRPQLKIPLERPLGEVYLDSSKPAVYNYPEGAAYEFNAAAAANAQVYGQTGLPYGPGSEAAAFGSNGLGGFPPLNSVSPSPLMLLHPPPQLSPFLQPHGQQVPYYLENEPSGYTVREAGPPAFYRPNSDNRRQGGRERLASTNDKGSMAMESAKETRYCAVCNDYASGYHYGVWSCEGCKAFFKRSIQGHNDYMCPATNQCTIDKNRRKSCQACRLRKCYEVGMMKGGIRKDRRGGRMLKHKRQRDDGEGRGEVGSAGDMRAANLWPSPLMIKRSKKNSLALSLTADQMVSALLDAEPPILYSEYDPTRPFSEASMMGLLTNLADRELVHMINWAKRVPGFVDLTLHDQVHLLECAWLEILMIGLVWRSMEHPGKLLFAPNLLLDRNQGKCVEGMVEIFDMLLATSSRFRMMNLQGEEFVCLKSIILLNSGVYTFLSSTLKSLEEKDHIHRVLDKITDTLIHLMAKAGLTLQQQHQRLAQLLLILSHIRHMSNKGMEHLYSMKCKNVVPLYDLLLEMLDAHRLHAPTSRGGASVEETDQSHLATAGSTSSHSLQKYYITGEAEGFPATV
Outline: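 Luminescent ERE-luciferase reporter, VM7Luc4E2 cells (endogenous ER-alpha); 10.0nM ICI-182,780 final; 15-point compound titration; 22hr at 37C; ONE-Glo, 30min RT.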

[4] = qHTS assay to identify small molecule agonists of the estrogen receptor alpha (ER-alpha) signaling pathway in the presence of an antagonist - cell viability counter screen (AID 1259386; active = well fitted curve in the direction sought with a large enough effect in the repeat runs; an effect the other way counts as inactive or inconclusive;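 also: series mostly up to about 92 µM; cells exposed to compounds for 22 h at 37 °C before the viability read; nearly all actives have a fitted effect of over 30% in size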)
Outline: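 Using estrogen-depleted VM7Luc4E2 cells, the 15-concentration compound series was applied together with 10.0nM ICI-182,780 and incubated 22hr at 37C/5% CO2. Cell viability was then scored by CellTiter-Fluor.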

[5] = target: Progesterone receptor (Homo sapiens) (UniProt P06401); assay: qHTS assay to identify small molecule agonists of the progesterone receptor (PR) signaling pathway (AID 1346784); also: nearly all actives have a fitted effect of over 30% in size
Progesterone receptor (Homo sapiens), sequence (P06401 whole entry, looked up): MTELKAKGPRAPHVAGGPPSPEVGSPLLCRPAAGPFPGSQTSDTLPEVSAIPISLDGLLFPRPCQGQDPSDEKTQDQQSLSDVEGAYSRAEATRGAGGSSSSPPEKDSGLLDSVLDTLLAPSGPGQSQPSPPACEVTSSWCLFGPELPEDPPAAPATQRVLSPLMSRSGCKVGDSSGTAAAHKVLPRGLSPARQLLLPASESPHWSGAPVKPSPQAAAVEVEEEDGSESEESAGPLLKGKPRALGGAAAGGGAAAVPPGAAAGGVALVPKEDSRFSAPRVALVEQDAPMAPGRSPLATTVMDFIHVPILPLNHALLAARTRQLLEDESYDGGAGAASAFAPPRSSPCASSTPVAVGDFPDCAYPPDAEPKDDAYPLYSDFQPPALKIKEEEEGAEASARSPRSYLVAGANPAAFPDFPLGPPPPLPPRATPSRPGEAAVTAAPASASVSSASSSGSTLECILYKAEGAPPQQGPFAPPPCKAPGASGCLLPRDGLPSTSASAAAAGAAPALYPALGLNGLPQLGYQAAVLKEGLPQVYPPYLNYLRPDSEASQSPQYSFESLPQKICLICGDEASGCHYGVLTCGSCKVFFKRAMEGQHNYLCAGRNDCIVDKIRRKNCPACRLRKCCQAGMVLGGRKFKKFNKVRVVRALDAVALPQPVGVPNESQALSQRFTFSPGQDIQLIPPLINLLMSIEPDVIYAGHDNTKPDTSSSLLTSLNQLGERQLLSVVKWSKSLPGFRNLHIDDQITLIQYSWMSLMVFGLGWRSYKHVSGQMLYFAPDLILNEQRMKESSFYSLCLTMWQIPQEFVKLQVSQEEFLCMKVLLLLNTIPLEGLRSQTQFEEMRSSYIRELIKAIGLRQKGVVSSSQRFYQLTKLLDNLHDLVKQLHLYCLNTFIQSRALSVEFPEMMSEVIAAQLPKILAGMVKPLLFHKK
Outline: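 Seed PR-UAS-bla HEK 293T cells (2% charcoal-stripped FBS), incubate 6 hr at 37C; add compounds in DMSO, 16 hr at 37C; add LiveBLAzer B/G substrate, 2 hr RT; read fluorescence intensity.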

[6] = target: Progesterone receptor (Homo sapiens) (UniProt P06401); assay: qHTS assay to identify small molecule antagonists of the progesterone receptor (PR) signaling pathway (AID 1346795; active = well fitted inhibition curve with a large enough effect in the signal ratio in the repeat runs, not every such curve was filed as active; the % refers to the signal ratio)
Outline: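 Screening used a GripTite HEK293T line with PR-responsive UAS-beta-lactamase. Cells were challenged with compound in the presence of 1 nM R5020 final for 16 hr at 37C; B/G FRET substrate, 2 hr room temperature, fluorescence.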

[7] = qHTS assay to identify small molecule antagonists of the progesterone receptor (PR) signaling pathway - cell viability counter screen (AID 1346798; active = well fitted curve in the direction sought with a large enough effect in the repeat runs; an effect the other way counts as inactive or inconclusive; also: series mostly up to about 92 µM; nearly all actives have a fitted effect of over 50% in size)
Outline: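 Measures cytotoxicity in parallel with the PR antagonist reporter read: HEK293T PR-UAS-bla cells get compound and R5020 for 16 hr, and remaining viable cells are quantified by CellTiter-Glo luminescence.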

[8] = qHTS assay to identify small molecule agonists of the progesterone receptor (PR) signaling pathway - cell viability counter screen (AID 1346799); also: nearly all actives have a fitted effect of over 45% in size
Outline: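 Using the same plates as the PR reporter screen, HEK293T PR-UAS-bla cells received compounds for 16 hr at 37C and were then lysed with CellTiter-Glo; luminescence was read 30 min later at room temperature.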

[9] = qHTS assay to identify small molecule agonists or antagonists of the thyroid stimulating hormone receptor (TSHR) signaling pathway - wild type cell line counter screen (AID 1259384)
Outline: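 Wild-type Hek293 cells, 800/well, 18 h at 37C, then compound with Ro20-1724 for 30 min RT. cAMP by HTRF (cAMP-d2/anti-cAMP cryptate), 1 h RT, fluorescence read. 15 concentrations, triplicates.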

[10] = target: Thyrotropin receptor (Homo sapiens) (UniProt P16473); assay: qHTS assay to identify small molecule antagonists of the thyroid stimulating hormone receptor (TSHR) signaling pathway (AID 1259385); also: nearly all actives have a fitted effect of over 20% in size
Thyrotropin receptor (Homo sapiens), sequence (P16473 whole entry, looked up): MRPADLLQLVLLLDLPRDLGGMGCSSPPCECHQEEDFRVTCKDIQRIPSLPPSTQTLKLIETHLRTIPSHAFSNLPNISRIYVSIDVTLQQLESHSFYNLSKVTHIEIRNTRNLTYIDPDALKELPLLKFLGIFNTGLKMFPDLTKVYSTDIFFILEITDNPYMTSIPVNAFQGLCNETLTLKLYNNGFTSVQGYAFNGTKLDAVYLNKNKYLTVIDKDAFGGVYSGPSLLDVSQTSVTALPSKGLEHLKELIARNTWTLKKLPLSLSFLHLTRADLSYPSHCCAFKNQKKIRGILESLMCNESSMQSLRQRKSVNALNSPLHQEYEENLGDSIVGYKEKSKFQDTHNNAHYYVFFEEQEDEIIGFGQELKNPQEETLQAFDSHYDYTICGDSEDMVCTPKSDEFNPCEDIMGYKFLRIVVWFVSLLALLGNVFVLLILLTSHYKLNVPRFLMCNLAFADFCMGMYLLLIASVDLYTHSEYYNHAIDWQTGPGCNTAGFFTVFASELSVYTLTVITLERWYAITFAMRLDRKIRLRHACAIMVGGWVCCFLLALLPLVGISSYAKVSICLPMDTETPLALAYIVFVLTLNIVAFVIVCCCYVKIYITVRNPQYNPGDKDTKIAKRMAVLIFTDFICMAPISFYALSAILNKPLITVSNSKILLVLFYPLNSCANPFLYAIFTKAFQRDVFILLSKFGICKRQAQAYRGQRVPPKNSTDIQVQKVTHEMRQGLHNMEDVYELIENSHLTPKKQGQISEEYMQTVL
Outline: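 TSHR-HEK293 cells (800/well) plated 18 h, then compounds with Ro20-1724 and TSH at 1.5 ng/mL final, 30 min at room temperature. cAMP quantified by HTRF (cAMP-d2/anti-cAMP-cryptate, 1 h); 15 concentrations in triplicate.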
% is scaled to controls: 0 for no effect and ±100 for the full control effect.

Androgen receptor (Homo sapiens), sequence (P10275 whole entry, looked up): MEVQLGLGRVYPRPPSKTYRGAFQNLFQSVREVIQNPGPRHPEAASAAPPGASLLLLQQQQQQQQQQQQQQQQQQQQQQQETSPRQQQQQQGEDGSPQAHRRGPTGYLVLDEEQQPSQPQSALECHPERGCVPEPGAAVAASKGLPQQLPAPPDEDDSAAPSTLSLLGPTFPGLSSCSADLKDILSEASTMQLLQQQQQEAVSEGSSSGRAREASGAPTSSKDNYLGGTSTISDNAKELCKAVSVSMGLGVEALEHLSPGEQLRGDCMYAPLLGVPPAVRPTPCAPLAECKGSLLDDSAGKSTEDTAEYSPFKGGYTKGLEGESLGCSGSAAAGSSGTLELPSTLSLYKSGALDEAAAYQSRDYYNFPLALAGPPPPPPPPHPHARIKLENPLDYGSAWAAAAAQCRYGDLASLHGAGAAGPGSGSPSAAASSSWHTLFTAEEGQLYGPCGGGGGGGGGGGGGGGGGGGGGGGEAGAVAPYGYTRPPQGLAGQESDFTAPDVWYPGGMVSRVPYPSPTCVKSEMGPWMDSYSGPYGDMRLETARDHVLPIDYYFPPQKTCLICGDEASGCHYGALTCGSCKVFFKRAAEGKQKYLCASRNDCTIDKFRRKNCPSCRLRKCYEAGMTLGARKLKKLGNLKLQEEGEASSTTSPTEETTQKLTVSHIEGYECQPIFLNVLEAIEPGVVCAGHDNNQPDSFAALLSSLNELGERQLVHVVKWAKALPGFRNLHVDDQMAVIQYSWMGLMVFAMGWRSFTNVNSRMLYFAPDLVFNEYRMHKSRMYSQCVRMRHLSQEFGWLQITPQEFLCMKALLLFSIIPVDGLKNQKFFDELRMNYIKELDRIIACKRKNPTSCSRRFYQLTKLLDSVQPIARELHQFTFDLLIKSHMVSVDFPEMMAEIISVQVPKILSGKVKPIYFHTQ

O=C(NCN1CCOCC1)c1cnccn1
inactive: outcome [1] | outcome [2] | Potency [3] | outcome [4] | Potency [5] | Potency [6] | outcome [7] | outcome [8]

CC(=O)CC(=O)OC(C)(C)C
inactive: outcome [1] | outcome [2] | Potency [3] | outcome [9] | outcome [10] | outcome [4] | Potency [5] | Potency [6] | outcome [7] | outcome [8]

Cc1c(C(=O)c2c[nH]n(C)c2=O)ccc(S(C)(=O)=O)c1C1=NOCC1
inactive: outcome [1] | outcome [2] | Potency [3] | outcome [4] | outcome [7] | outcome [8]

CC(C)C1OCCN1CCOC(=O)NCCCCCCNC(=O)OCCN1CCOC1C(C)C (stereo not drawn)
inactive: outcome [1] | outcome [2] | Potency [3] | outcome [9] | outcome [10] | outcome [4] | Potency [5] | Potency [6] | outcome [7] | outcome [8]

CCCCCCCCCOC(=O)c1ccccc1C(=O)OCCCCCCCCC
inactive: outcome [1] | outcome [2] | Potency [3] | outcome [9] | outcome [10] | outcome [4] | Potency [5] | outcome [7]

Nc1nc(-c2ccccc2)c(Br)c(=O)[nH]1
inactive: outcome [1] | outcome [2] | Potency [3] | outcome [9] | outcome [10] | outcome [4] | Potency [5] | Potency [6] | outcome [8]

CC(=O)OC1CCCCC1C(C)(C)C (stereo not drawn)
inactive: outcome [1] | outcome [2] | Potency [3] | outcome [9] | outcome [10] | outcome [4] | Potency [5] | Potency [6] | outcome [7] | outcome [8]

N[C@@H](CSCCCO)C(=O)O
inactive: activation [1] -0.115% [at 19 µM] | activity change, negative = cytotoxicity [2] 8.62% [at 19 µM] | activation [3] -1.71% [at 19 µM] | cAMP activity change [9] -1.7% [at 18.9 µM] | activity change, negative = inhibition [10] -0.731% [at 19 µM] | activity change, negative = cytotoxicity [4] -1.24% [at 19 µM] | activation [5] -0.517% [at 19 µM] | activity change, negative = inhibition [6] 8.75% [at 18.9 µM] | activity change, negative = cytotoxicity [7] -3.41% [at 18.9 µM] | activity change, negative = cytotoxicity [8] 4.73% [at 19 µM]

CC(C)NC(=O)c1ccc(C=O)cc1
inactive: outcome [1] | outcome [2] | outcome [9] | outcome [10] | outcome [4] | Potency [5] | Potency [6] | outcome [7] | outcome [8]

COC(=O)CCCCC(CCSS/C(CCO)=C(\C)N(C=O)Cc1cnc(C)nc1N)SC(C)=O (stereo not drawn)
inactive: outcome [1] | outcome [2] | Potency [3] | outcome [9] | outcome [10] | outcome [4] | Potency [5] | outcome [7] | outcome [8]

COc1cc2c(cc1OC)C(=O)C(CC1CCN(Cc3ccccc3)CC1)C2 (stereo not drawn)
inactive: outcome [1] | outcome [2] | Potency [3] | outcome [9] | outcome [10] | Potency [5] | Potency [6] | outcome [7] | outcome [8]

C#CCN[C@@H]1CCc2ccccc21
inactive: outcome [1] | outcome [2] | Potency [3] | outcome [9] | outcome [10] | outcome [4] | Potency [5] | Potency [6] | outcome [7] | outcome [8]

OC1(c2ccc(Cl)cc2)CCNCC1
inactive: outcome [1] | outcome [2] | Potency [3] | outcome [9] | outcome [10] | outcome [4] | Potency [5] | Potency [6] | outcome [7]

[O-][n+]1cccc(/C(Cl)=N/OC[C@@H](O)CN2CCCCC2)c1
inactive: outcome [1] | outcome [2] | Potency [3] | outcome [4] | Potency [5] | Potency [6] | outcome [7] | outcome [8]

COCCc1ccccn1
inactive: outcome [1] | outcome [2] | Potency [3] | outcome [9] | outcome [10] | outcome [4] | outcome [7] | outcome [8]

CCC(C)OC(C)CC (stereo not drawn)
inactive: outcome [1] | outcome [2] | Potency [3] | outcome [9] | outcome [10] | outcome [4] | outcome [7]

CC(C)C[C@@H]1[C@H](c2ccccc2)OC(=O)N1CCCN1CCCCCC1
inactive: outcome [1] | outcome [2] | Potency [3] | outcome [9] | outcome [10] | outcome [4] | Potency [5] | Potency [6]

COc1cc(OC)nc(O[C@H](C(=O)O)C(OC)(c2ccccc2)c2ccccc2)n1
inactive: outcome [1] | outcome [2] | Potency [3] | outcome [9] | outcome [10] | outcome [4] | Potency [5] | outcome [8]

Cc1ccc(C(=O)O)cc1[N+](=O)[O-]
inactive: outcome [1] | outcome [2] | Potency [3] | outcome [9] | outcome [10] | outcome [4] | Potency [5] | Potency [6] | outcome [7] | outcome [8]

O=C(CCCl)NCCc1ccccc1
inactive: outcome [1] | outcome [2] | Potency [3] | outcome [9] | outcome [10] | outcome [4] | Potency [6] | outcome [7] | outcome [8]

C=CCOC(=O)CCCCCC
inactive: outcome [1] | outcome [2] | outcome [9] | outcome [10] | outcome [4] | Potency [5] | Potency [6] | outcome [7] | outcome [8]

CCOc1ccccc1OCC1CNCCO1 (stereo not drawn)
inactive: outcome [1] | outcome [2] | Potency [3] | outcome [9] | outcome [10] | outcome [4] | Potency [5] | outcome [7] | outcome [8]

CC(C)COC(=O)c1ccccc1
inactive: outcome [1] | outcome [2] | Potency [3] | outcome [9] | outcome [10] | outcome [4] | Potency [5]

CC(S)C(C)S (stereo not drawn)
inactive: outcome [1] | outcome [2] | Potency [3] | outcome [9] | outcome [10] | outcome [4] | Potency [5] | Potency [6] | outcome [7] | outcome [8]

CCO
inactive: outcome [1] | outcome [2] | Potency [3] | outcome [9] | outcome [10] | outcome [4] | Potency [6] | outcome [7] | outcome [8]

OC[C@H]1O[C@@H](O[C@@H]2[C@@H](CO)O[C@](O)(CO)[C@H]2O)[C@H](O)[C@@H](O)[C@H]1O
inactive: outcome [1] | outcome [2] | Potency [3] | outcome [9] | outcome [10] | outcome [4] | Potency [6] | outcome [7] | outcome [8]
